High-throughput results as filed in PubChem BioAssay.
ClpP mod: qHTS Assay for Activators of ClpP; purified B. subtilis ClpP, FRET peptide cleavage, 20 min; Potency, µM (series often up to 57.5 µM), without a hit: top-dose activity change, negative = active; 1.9% of 340,000 active; AID 651965, 2013; active = well fitted falling curve with a large enough effect; inconclusive = small, poorly fitted or top-dose-only effect; inactive = no such curve, though single readings can be large or run the other way; note: potency is the fitted concentration of half-maximal effect; the source files actives as falling curves though it sought activators and does not explain the sign; nearly all actives have a fitted effect of over 65% in size
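ClpP 10 microg/mL final, pH 8 Tris/KCl buffer with BSA, glycerol, Tween-20; compound pinned in; FRET-FV substrate; RT 20 min; Ex320/Em430; ΔFRET vs ADEP 5.8 microM, DMSO, no enzyme.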
LDHA inh: LDHA (human) enzyme inhibition. purified LDHA, NADH/diaphorase-resazurin fluorescence; hits give low values. activity change, % (values are at about 110 or 230 µM). 0.15% of 480,000 active. P00338; in the data active = activity change below about -30%; inconclusive = mostly about -25% to -30%;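 note: plate controls were DMSO wells for no effect and wells without enzyme for full effect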
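Enzyme activity of human lactate dehydrogenase 5 (2 nM; 0.06 mM NADH, 0.2 mM pyruvate, 5 min, RT) is measured via a resazurin/diaphorase fluorescence readout of residual NADH.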
p53 reactivator: re-activators of mutant p53 | H1299 p53-A138V BP100-luciferase reporter, luminescence, 24 h | Potency, µM (top dose mostly 92.2 µM), without a hit: at the top dose activity change, positive = activation, hits mostly activators | 0.063% of 320,000 active | AID 504706; note: potency is the fitted concentration of half-maximal effect; % of control where 0% means no effect; nearly all actives have a fitted effect of over 45% in size
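H1299 (p53-null), stable ts p53-A138V + BP100-Luc; 1000 cells/well, Opti-MEM/10% FBS; cpd 4 pt, 1:5; 24 h, 37 deg C, 5% CO2; detection reagent 10 min RT; luminescence.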
HEK293 tox: cytotoxicity counter-screen for GLP-1 receptor inverse agonists; HEK293 cAMP-luciferase reporter cells, luminescence, 24 h; Potency, µM (highest dose often 38.3 µM), inactives show at the top dose activity change, negative = inhibition, most hits filed as inhibitors; 0.13% of 410,000 active; AID 624418;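 note: loss of luciferase light is scored as toxicity; potency is the fitted concentration of half-maximal effect; % is set by controls: 0 for no effect and ±100 for the full control effect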
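To flag toxic compounds, the library was rerun on cells for 24 hr at 37 deg C and 5% CO2. Viability-linked luminescence was captured 12 min after adding luciferase detection reagent.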
GLP-1R agonist: agonists of human GLP-1 receptor. 0.007% of 380,000 active. Potency, µM (doses to about 45.6 µM), for the others: at the top dose activation, actives largely listed as activators. P43220. HEK293 GLP-1R CRE-luciferase, luminescence, 4-6 h; cells express a hypersensitive GLP-1R form; note: potency is the fitted concentration of half-maximal effect; % of control where 0% means no effect
GLP-1R inv ag: GLP-1 receptor (human) inverse agonism. 1.6% of 410,000 active. HEK293 GLP-1R CRE-luciferase, luminescence, 24 h; GLP-1R form is constitutively active. Potency, µM (series often up to 38.3 µM), without a hit: top-dose activity change, negative = inhibition, hits mostly inhibitors; note: potency is the fitted concentration of half-maximal effect; % is set by controls: 0 for no effect and ±100 for the full control effect; nearly all actives have a fitted effect of over 55% in size
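GLP-1R inverse agonism mode: basal reporter luminescence in engineered HEK293 cells measured after one day of compound exposure at 37 deg C, with a 12 min room-temperature detection step.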
Starred values were filed as active, the others as inactive; u = inconclusive; x = no result shown; [ ] = remark or other dose. A selection: hits, their analogues and other compounds. The true share with any hit is near 2.9%. Unless noted, calls come from the whole dose curve; as a rule, active = well fitted curve in the direction sought with a large enough effect; inconclusive = small, poorly fitted or top-dose-only effect, or another doubt; inactive = no such curve, though single readings can be large; an effect the other way counts as inactive or inconclusive.

SMILES | ClpP mod | LDHA inh | p53 reactivator | HEK293 tox | GLP-1R agonist | GLP-1R inv ag
CCOc1ccc(NC(=S)NC(=O)C2CCCC2)cc1 | 3.2% | -1.8 | 15.9% | 0.0% | 11.6% | 10µM*
COc1ccc(Oc2coc3cc(OC(=O)/C=C/c4ccc(F)cc4)ccc3c2=O)cc1 | 0.5% | -2.5 | 6.9% | 10.8% | -0.4% | 15.8%
CCN1CCN(c2ncc3c(n2)CCN(Cc2cc(F)cc(F)c2)C3)CC1 | -2.4% | -0.7 | x | -27.2% | x | u
COc1ccc(CCN2CC(O)=C(c3nc4ccccc4c(=O)[nH]3)C2=N)cc1OC | 22.4µM* | -17.5 | -5.2% | -21.2% | 1.6% | -1.6%
COc1ccc(C(=O)Nn2cnc3scc(-c4cccs4)c3c2=O)c(O)c1 | 31.6µM* | 2.1 | u | -5.2% | -26.0% | u
CC(c1cccs1)N(C)C(=O)C1CCCC1 (centres undefined) | x | 7.6 | x | x | x | x
Cc1ccc2[nH]c(=O)c3cc(C(=O)NCCCN4CCC(C)CC4)sc3c2c1 | 12.6µM* | -0.5 | x | 10.7% | x | -9.1%
CCN(CC)CCCNC(=O)c1ccc2c(c1)sc1nc(-c3ccc(C)cc3)cn12 | -27.4% | -1.5 | x | 7.5% | x | u
CCOc1cc(C(=O)Nc2ccc(OC)c(OC)c2)nc2ccc(Cl)cc12 | x | -16.2 | x | x | x | x
Cc1cccc(NC(=O)COC(=O)c2ccc(S(=O)(=O)N3CCCCCC3)cc2)c1 | -3.3% | -3.2 | 3.6% | 16.3% | 9.5% | 10.0%
O=C(Nc1cc2nn(-c3ccccc3)nc2cc1Cl)c1ccco1 | -16.7% | 1.0 | 45.7% | 6.4% | 6.3% | 17.2%
CCOc1cc2[nH]c(=O)n(CCCN3CCCC3=O)c(=O)c2cc1OCC | 11.2µM* | 1.3 | 8.2% | -3.6% | -0.6% | 1.1%
CN(C)C(=O)c1c(-c2ccccc2)oc2ccc(O)cc12 | 20µM* | 0.7 | 0.3% | 3.8% | -0.5% | -34.0%
CCN(CC)CCOC(=O)c1ccc(NC(=O)CCCN2C(=O)S/C(=C/c3ccc(OC)cc3)C2=S)cc1 | x | -0.1 | -13.5% | u | -3.0% | 2.82µM*
Cc1cccc(C)c1OCCN1CCCC1 | 1.2% | -9.9 | x | -25.6% | -6.6% | -8.0%
CCN1CCN(CCCNC(=O)c2cc3c(=O)[nH]c4ccccc4c3s2)CC1 | 8.91µM* | -3.3 | -3.4% | -4.0% | 8.0% | 5.6%
Cc1ccc(NC(=S)/C(C#N)=C2/Nc3ccccc3S2)cc1 | -2.1% | -20.4 | x | u | -2.5% | 3.98µM*
O=C(Cn1nc(-c2ccccc2)ccc1=O)NCc1ccc(F)cc1Cl | -13.8% | -3.0 | x | 18.8% | x | 5.5%
Cc1ccccc1CSc1nc2n(n1)C(c1cccs1)C1=C(CCCC1=O)N2 (centres undefined) | 22.4µM* | -5.0 | -0.3% | 3.8% | 21.5% | u
Cc1ccc(SCC(=O)N2c3ccccc3Sc3ccccc32)cc1 | 0.5% | -2.0 | -4.8% | 21.5% | 1.6% | 7.94µM*
CCOC(=O)CCSc1nc(-c2ccc3c(c2)OCO3)cc(C(F)(F)F)c1C#N | -22.7% | -4.6 | 0.5% | 45.0% | -2.3% | 4.4%
CCOC(=O)N1CCN(S(=O)(=O)c2ccc(C(=O)N(CCCN(C)C)c3nc4c(C)c(C)ccc4s3)cc2)CC1 | -1.1% | -0.3 | 2.7% | -10.9% | 6.0% | u
Fc1ccc(N2N=C(c3cccs3)CC2c2ccccc2)cc1 (centres undefined) | x | 2.5 | 2.0% | 253.8% | 16.3% | 11.2µM*
Cc1ccc(OC(=O)COc2ccccc2)c(-n2nc3ccccc3n2)c1 | 31.6µM* | 2.5 | u | 19.2% | 5.9% | 21.9%
O=C(CSc1nc2ccccc2nc1SCC(=O)N1CCOCC1)N1CCOCC1 | -2.4% | -7.0 | 0.1% | -3.9% | 1.9% | 0.3%
SMILES | ClpP mod | LDHA inh | p53 reactivator | HEK293 tox | GLP-1R agonist | GLP-1R inv ag
COc1cc2[nH]c(=O)n(CCCCCC(=O)NCCCN3CCOCC3)c(=O)c2cc1OC | 22.4µM* | -3.1 | -3.5% | -1.9% | 1.1% | 12.8%
Cc1[nH]c(=O)[nH]c(=O)c1S(=O)(=O)N1CCN(c2ccccc2)CC1 | 0.0% | -6.0 | -6.3% | -5.8% | -3.5% | 9.5%
COc1ccc(CNC(=O)CCn2c(=O)[nH]c3ccccc3c2=O)cc1 | 28.2µM* | -3.3 | 1.0% | 8.5%[7.66 µM] | 0.3% | -1.7%[7.66 µM]
COc1ccc(NC(=O)C(c2ccc(OC)cc2)n2c(=O)c(-c3cc4ccccc4[nH]3)nc3ccccc32)cc1 (centres undefined) | 19.0% | -1.8 | x | 389.3% | x | u
COc1cc(C(=O)COC(=O)Cc2cnc3sccn23)cc(OC)c1OC | -0.5% | -6.5 | -5.3% | -5.8% | 7.6% | 5.3%
CCN1N=C(c2ccccc2)Cn2c1nc1ccccc12 | 14.1µM* | -3.1 | 3.2% | 35.3% | u | u
COc1ccc(S(=O)(=O)N(C)c2ccccc2)c2cccnc12 | 1.9% | -1.3 | -7.5% | 0.1% | -1.2% | 161.8%
CCCCC(c1nnnn1Cc1ccco1)N1CCN(c2nc3ccccc3s2)CC1 (centres undefined) | -5.7% | -4.2 | -3.3% | -5.3% | 2.6% | 7.08µM*
CCN(CC)S(=O)(=O)c1ccc(N2CCOCC2)c(NC(=O)Cc2ccccc2)c1 | -14.8% | -7.7 | 1.0% | -4.6% | -0.7% | 2.3%
CC(=O)c1c(C)[nH]c(C(=O)Nc2cc(C)cc(C)c2)c1C | 0.7% | -5.8 | -1.1% | 6.8% | -8.2% | 1.2%
CCC1CCCCN1C(=O)Cn1c(=O)n(-c2ccc(F)c(C)c2)c(=O)c2sccc21 (centres undefined) | x | -38.8* | x | x | x | x
COCCc1ncc(CN2CCCC(C(=O)Nc3cccc(-c4cccc(C)c4)c3)C2)cn1 (centres undefined) | -2.0% | -2.4 | -4.2% | -14.2% | -3.4% | u
CCOc1ccccc1NC(=O)c1nnn(-c2ccc3c(c2)OCCO3)c1N | x | 4.5 | 5.0% | -8.2% | 7.3% | 2.51µM*
Cc1cccc(OCc2ccc(-c3nc(C#N)c(N4CCC(C(N)=O)CC4)o3)o2)c1 | 4.1% | -0.4 | x | -7.5% | x | -14.9%
CC(=O)c1sc2nsc(SCCN3CCCCC3)c2c1N | x | -4.9 | 14.0% | 64.7% | -0.1% | -22.7%
O=C(NC(=S)Nc1ccc(Cl)cc1)c1ccccc1 | x | -8.6 | 13.6% | -1.5% | 20.2% | 14.4%
O=C(COc1ccc(Br)cc1)Nc1ccc(C(=O)Nc2ccccc2C(=O)O)cc1 | 0.6% | -31.8* | -8.3% | 5.5% | -0.3% | 7.7%
CCn1nnnc1SCC(=O)N(C1CCCCC1)C1CCCCC1 | 1.9% | -2.6 | -17.5% | -17.8% | 6.2% | 8.91µM*
N#CC1=C(N)SC(N)=C(C#N)C1Cc1ccccc1 | -21.6% | 0.7 | 6.7% | 2.2% | -1.1% | -12.7%
COc1cccc(C2NC(c3cccc(OC)c3O)C(C)C(=O)C2C)c1O (centres undefined) | 0.5% | 9.5 | -5.1% | -29.3% | 1.1% | 0.0%
COC(=O)c1ccc(C23CC4(C2)[C@H](CN(Cc2cccnc2)[C@@H]4c2ccccc2)C3c2ccccc2)cc1 (some centres undefined) | 0.5% | -2.8 | 3.2% | 7.0% | -1.2% | 8.91µM*
CCCOc1ccc(S(=O)(=O)Nc2ccccn2)c2ccccc12 | -1.7% | -6.4 | x | -2.0% | -1.6% | 8.9%
